# Inconclusive results are not listed. Unmarked numbers belong to inactive results. Activity calls are given as the source filed them. Calls come from the whole dose curve. Bridge positions count the residues as written; N and C are the ends. Peptide text beside a SMILES is read from it.
# Assay: Primary qHTS for Vero E6 cytotoxicity: counterscreen for inhibitors of SARS-S pseudo-typed particle cell entry (AID 1479150)
# Details: cell viability; series mostly up to 57.1 µM; activity change, negative = cytotoxicity: at the top concentration
# % is set by controls: 0 for no effect and ±100 for the full control effect.
Compound,"activity change, negative = cytotoxicity",outcome
C[C@@]12CCCCC[C@@H](Cc3ccc(O)cc31)[C@H]2N,1.9%,
CCCCCCCCCCCCCCCC(=O)OCC(O)C1OC(=O)C(O)=C1O (stereo not given),0.202%,
CC(=O)Oc1c(C)cc(OCC(O)CNC(C)C)c(C)c1C (stereo not given),-4.32% [at 114 µM],
Oc1cc(O)cc(O)c1,,inactive
CC(C)(C)NC(=O)N[C@H](C(=O)N1C[C@H]2[C@@H]([C@H]1C(=O)NC(CC1CCC1)C(=O)C(N)=O)C2(C)C)C(C)(C)C (stereo not given in full),,inactive
CCCCCCO[C@@H](C)c1cccc(-c2csc(NC(=O)c3cc(Cl)c(/C=C(\C)C(=O)O)c(Cl)c3)n2)c1OC,,inactive
CC(C)(S)[C@H](N)C(=O)O,0.739% [at 5.34 µM],
CC[N+](CC)(CC)CCC(O)(c1ccccc1)C1CCCCC1 (stereo not given),,inactive
CCC(C)C(C(=O)OCC[N+](C)(CC)CC)c1ccccc1 (stereo not given),,inactive
NC(N)=NCC1COC2(CCCCC2)O1 (stereo not given),,inactive
C=Cc1c(C)c2cc3nc(c(CC(=O)N[C@@H](CC(=O)O)C(=O)O)c4nc(cc5[nH]c(cc1[nH]2)c(C)c5CC)C(C)=C4C(=O)O)[C@@H](CCC(=O)O)[C@@H]3C,1.87%,
CN1N=C2CCN(C(=O)[C@H](COCc3ccccc3)NC(=O)C(C)(C)N)C[C@]2(Cc2ccccc2)C1=O,,inactive
CO/N=C(\C(=O)N[C@@H]1C(=O)N2C(C(=O)OCOC(=O)C(C)(C)C)=C(/C=C\c3scnc3C)CS[C@H]12)c1csc(N)n1,,inactive
CN(C)C(=O)c1cc2cnc(Nc3ccc(N4CCNCC4)cn3)nc2n1C1CCCC1,,inactive [at 26.4 µM]
CN(C)CCC(O)(c1ccccc1)c1ccccc1Cl (stereo not given),,inactive
O=C(O)C(O)[C@H](O)[C@H](O)[C@H](O)[C@H](O)CO (stereo not given in full),,inactive
CCOc1ccc(N=C(C)Nc2ccc(OCC)cc2)cc1,3.37%,
CCCCCCCCCCCCOC(=O)CS(=O)(=O)O,4.55%,
COc1ccc(CNc2nc(N3CCC[C@H]3CO)ncc2C(=O)NCc2ncccn2)cc1Cl,-11.2%,
NCCS[As](SCCN)c1ccc(Nc2nc(N)nc(N)n2)cc1,,inactive

Compound,"activity change, negative = cytotoxicity",outcome
NCCCC[C@H](NC(=O)[C@@H]1CCCN1C(=O)[C@@H]1CSSC[C@H](NC(=O)CNC(=O)CNC(=O)CN)C(=O)N[C@@H](Cc2ccc(O)cc2)C(=O)N[C@@H](Cc2ccccc2)C(=O)N[C@@H](CCC(N)=O)C(=O)N[C@@H](CC(N)=O)C(=O)N1)C(=O)NCC(N)=O (H-GGGCYFQNCPKG-NH2; disulfide 4-9),,inactive
Cc1c(C)c2c(c(C)c1OC(=O)CCC(=O)O)CC[C@@](C)(CCC[C@H](C)CCC[C@H](C)CCCC(C)C)O2,4.28%,
CCC(=O)O[C@@H](OP(=O)(CCCCc1ccccc1)CC(=O)N1C[C@H](C2CCCCC2)C[C@H]1C(=O)O)C(C)C (stereo not given in full),,inactive [at 11.4 µM]
O=C(Nc1ccc(O)cc1)c1ccccc1O,-11.3%,
CC1CC(OC(=O)C(O)c2ccccc2)CC(C)(C)C1 (stereo not given),0.224%,
CCCCCCCCCCCCCCCCCC(=O)NCCCC[C@H](NC(=O)CC[C@@H](NC(=O)[C@H](C)NC(=O)[C@@H](C)O[C@H]1[C@H](O)[C@@H](CO)OC(O)[C@@H]1NC(C)=O)C(N)=O)C(=O)O (stereo not given in full),2.58%,
CCCCC(=O)N(Cc1ccc(-c2ccccc2-c2nn[nH]n2)cc1)[C@H](C(=O)O)C(C)C,-13.4%,
CCN(CC)C(=O)[C@]1(c2ccccc2)C[C@H]1CN,2.47%,
C=C1c2c(Cl)ccc(O)c2C(O)=C2C(=O)[C@@]3(O)C(O)=C(C(N)=O)C(=O)[C@@H](N(C)C)[C@@H]3[C@@H](O)[C@H]12,-4.23%,
CCCCN(CCCC)C(=S)[S-].CCCCN(CCCC)C(=S)[S-].[Zn+2],,inactive
Cc1c(N)nc(C(CC(N)=O)NCC(N)C(N)=O)nc1C(=O)NC(C(=O)NC(C)C(O)C(C)C(=O)NC(C(=O)NCCc1nc(-c2nc(C(=O)NCCCN[C@@H](C)c3ccccc3)cs2)cs1)C(C)O)C(O[C@@H]1O[C@@H](CO)[C@@H](O)[C@H](O)[C@@H]1O[C@H]1O[C@H](CO)[C@@H](O)[C@H](OC(N)=O)[C@@H]1O)c1cnc[nH]1 (stereo not given in full),-8.47%,
CC[C@H]1OC(=O)C[C@@H](O)[C@H](C)[C@@H](O[C@@H]2O[C@H](C)[C@@H](O)[C@H](N(C)C)[C@H]2O)[C@@H](CCN2C[C@H](C)C[C@H](C)C2)C[C@@H](C)C(=O)/C=C/C(C)=C/[C@@H]1CO[C@@H]1O[C@H](C)[C@@H](O)[C@@H](OC)[C@H]1OC,2.91%,
C[N+](C)(C)CC(O)CC(=O)O (stereo not given),,inactive
C[N+]1(C)CCN(CC(O)(c2ccccc2)C2CCCCC2)CC1 (stereo not given),,inactive
COc1ccc(CNCC(O)COc2ccc3[nH]c(=O)ccc3c2)cc1OC (stereo not given),,inactive
CON=C1C[C@]2(C[C@@H]3C[C@@H](C/C=C(\C)C[C@@H](C)/C=C/C=C4\CO[C@@H]5[C@H](O)C(C)=C[C@@H](C(=O)O3)[C@]45O)O2)O[C@H](/C(C)=C/C(C)C)[C@H]1C,-1.71%,
CC(OC(=O)NCC1(CC(=O)O)CCCCC1)OC(=O)C(C)C (stereo not given),2.24%,
CCCCC(O)c1ccccc1 (stereo not given),2.5%,
C=CC1(C)CC(=O)C2(O)C(C)(O1)C(OC(C)=O)C(OC(=O)CCN(C)C)C1C(C)(C)CCC(O)C12C (stereo not given),-2.74%,
CCOc1nc2cccc(C(=O)OC(C)OC(=O)OC3CCCCC3)c2n1Cc1ccc(-c2ccccc2-c2nn[nH]n2)cc1 (stereo not given),-5.44%,

# Reference: PubChem BioAssay (NCATS)
